The results in this text go back to PubChem BioAssay (Tox21).

The nature of assay [1]: qHTS assay to identify small molecule antagonists of the estrogen related receptor (ERR) signaling pathway from Tox21 library - cell viability counter screen (AID 1224834). Also: nearly all actives have a fitted effect of over 30% in size. Also: potency is read from the fitted curve at half-maximal effect. Put shortly: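 Seeded ERR cells were rested 6 h at 37 C/5% CO2 before compounds, positive and negative controls or DMSO were added. Incubation continued for 17.5 h, and viability was then quantified by CellTiter-Fluor fluorescence.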
On the technique in general: Quantitative high-throughput screening tests each substance at several concentrations.

Assay [2] has as its target Luciferin 4-monooxygenase (Photinus pyralis) (UniProt P08659). The assay can be described thus: qHTS assay to identify small molecule inhibitors of firefly luciferase (AID 1224835). Also: nearly all actives have a fitted effect of over 25% in size. Also: potency is read from the fitted curve at half-maximal effect. Put shortly:
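Biochemical qHTS: compounds run as interplate titrations against purified firefly enzyme, with D-luciferin and ATP each at its KM concentration. Light output recorded by CCD imaging.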

Assay [3] can be described thus: qHTS assay to identify small molecule agonists of the constitutive androstane receptor (CAR) signaling pathway - cell viability counter screen (AID 1224836). Also: series mostly up to about 92 µM; nearly all actives have a fitted effect of over 45% in size. In outline: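 Compound titrations (15 concentrations) went onto HepG2-CYP2B6-hCAR cells 4 h after seeding, alongside PK11195 at a final 0.75 uM; a 23 h, 37 C/5% CO2 incubation preceded CellTiter-Fluor viability measurement.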

Assay [4] is described as follows: qHTS assay to identify small molecule antagonists of the constitutive androstane receptor (CAR) signaling pathway - cell viability counter screen (AID 1224837). Also: series mostly up to about 92 µM; nearly all actives have a fitted effect of over 45% in size. In outline: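 To flag cytotoxic false antagonists, HepG2 hCAR/CYP2B6-2.2kb cells were treated 23 hr with 15-concentration compound series and 50 nM CITCO at 37 C/5% CO2; CellTiter-Fluor fluorescence was the measured end point.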

The nature of assay [5]: qHTS assay to identify small molecule antagonists of the estrogen related receptor signaling pathway with the pleiotropic PPARgamma coactivator (PGC) from Tox21 10K library - cell viability counter screen (AID 1224840; active = well fitted cell-killing curve with a large enough effect in the repeat runs, not every such curve was filed as active; also: nearly all actives have a fitted effect of over 40% in size). In outline: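 Seeded PGC/ERR cells (2,000/well, 6 h, 37 C/5% CO2) get compound by pin tool; 17.5 h incubation at 37 C; CellTiter-Fluor added, 30 min, fluorescence measured.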

Assay [6] deals with Thyrotropin receptor (Homo sapiens) (UniProt P16473). The assay can be described thus: qHTS assay to identify small molecule agonists of the thyroid stimulating hormone receptor (TSHR) signaling pathway (AID 1224843; calls by dose curve; also: nearly all actives have a fitted effect of over 45% in size; also: potency is read from the fitted curve at half-maximal effect). Put shortly: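 Agonist-mode screen: TSHR HEK293 cells received test chemicals for half an hour at room temperature, then HTRF cAMP detection reagents for one hour prior to fluorescence measurement. Each chemical ran as a 15-concentration series, triplicated.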

Assay [7] in a line: qHTS assay to identify small molecule agonists of the hypoxia (HIF-1) signaling pathway - cell viability counter screen (AID 1224844; calls by dose curve; also: nearly all actives have a fitted effect of over 50% in size; also: potency is read from the fitted curve at half-maximal effect). In outline: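 HRE-bla ME-180; 0.5% dFBS; cpd 17 h, 37C, 5% CO2; CellTiter-Glo lum., 30 min RT, post-FRET read, same wells.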
The nature of assay [8]: qHTS assay to identify small molecule agonists of H2AX (AID 1224845; active = well fitted activation curve with a large enough effect in the signal ratio in the repeat runs, not every such curve was filed as active; the % refers to the signal ratio). In outline: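 Wild-type CHO-K1 cells, plated overnight, exposed 3hr at 37C to 15 concentrations (0.76% DMSO final). Lysed, then HTRF anti-pH2AX (S139) cryptate and anti-H2AX-d2 antibodies, 24 hr room temperature; 665/620 nm emission read.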
Assay [9] is described as follows: qHTS assay to identify small molecule agonists of the hypoxia (HIF-1) signaling pathway (AID 1224846; active = well fitted activation curve with a large enough effect in the signal ratio in the repeat runs, not every such curve was filed as active; the % refers to the signal ratio). Put shortly: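 Reporter induction in HRE-bla ME-180 cells is taken as agonism: cells sit 5 hrs after plating, receive compounds or DMSO only, incubate 17 hrs at 37C under 5% CO2, and are loaded with CCF4-AM for beta-lactamase FRET measurement.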
Assay [10] is described as follows: qHTS assay to identify small molecule agonists of H2AX - cell viability counter screen (AID 1224847; calls by dose curve; also: top concentration of the series differs between compounds; nearly all actives have a fitted effect of over 30% in size). Put shortly: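 Read-out: CellTiter-Glo luminescence, 30 min RT. Cells: wild-type CHO-K1, 1000/well, 10% FBS, plated overnight at 37C. Treatment: 15 concentrations, 3 hr, 37C, 0.76% DMSO.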
Assay [11] is described as follows: qHTS RealTime-Glo MT Cell Viability Assay in HepG2 cells - 24 hour (AID 1224867). Also: nearly all actives have a fitted effect of over 50% in size. In outline: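 Tox21 10K library screened in qHTS format on HepG2 cells carrying RealTime-Glo reagents. Compounds were added after a 5 h preincubation, and the luminescent signal from continuous culture was measured repeatedly during 40 h treatment.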
The nature of assay [12]: qHTS RealTime-Glo MT Cell Viability Assay in HEK293 cells - 32 hour (AID 1224868). Also: nearly all actives have a fitted effect of over 50% in size. Also: potency is read from the fitted curve at half-maximal effect. In outline: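 Luminescence generated by NanoLuc from substrate produced by living HEK293 cells served as the viability signal. Each value reflects the reading at its stated time point during continuous 40 h compound exposure at 37 C.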
Assay [13] can be described thus: A CellTox Green Cytotoxicity Assay to monitor cytotoxicity in HEK293 cells - 0 hour (AID 1224869). Also: nearly all actives have a fitted effect of over 50% in size. In outline: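 Tox21 screen in HEK293: membrane-impermeant cyanine dye fluoresces on binding dead-cell DNA; compound pinned 5 h post-seeding, plates held at 37 C, signal read repeatedly through 40 h.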
Assay [14] is described as follows: qHTS assay to identify small molecule antagonists of the estrogen related receptor signaling pathway with the pleiotropic PPARgamma coactivator (PGC) from Tox21 10K library (AID 1224841; call rule not given here). In outline: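 Test chemicals dissolved in DMSO were applied to pre-incubated (6 h) PGC/ERR cells at 2,000 cells/well for an 18 h, 37 C treatment; reporter luminescence was then read using One-Glo.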

Assay [15] in a line: qHTS assay to identify small molecule agonists of the estrogen related receptor signaling pathway with the pleiotropic PPARgamma coactivator (PGC) from Tox21 10K library (AID 1224842). Also: nearly all actives have a fitted effect of over 15% in size. Put shortly: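 PGC/ERR reporter cell line, 2,000 cells per well, incubated 6 h at 37 C before 23 nL compound in DMSO was added. After 18 h at 37 C, One-Glo luminescence read following 30 min at room temperature.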

The nature of assay [16]: qHTS assay to identify small molecule antagonists of the estrogen related receptor (ERR) signaling pathway from Tox21 library (AID 1224848). Also: nearly all actives have a fitted effect of over 50% in size. Put shortly: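 Quantitative high-throughput format: ERR reporter cells (2,000/well) pre-incubated 6 h, treated 18 h at 37 C with compounds in DMSO alongside positive and negative controls, then read by ONE-Glo luminescence.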
The target in assay [17] is Nuclear receptor subfamily 1 group I member 3 (Homo sapiens) (UniProt Q14994). Description: qHTS assay to identify small molecule antagonists of the constitutive androstane receptor (CAR) signaling pathway (AID 1224838).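 Also: HepG2 cells stably expressing hCAR with CYP2B6 luciferase reporter stimulated by CITCO; nearly all actives have a fitted effect of over 40% in size.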 In outline: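 Human hepatoma HepG2 cells expressing hCAR and a CYP2B6 promoter (2.2 kb) luciferase construct; compound titration (15 points) with 50 nM CITCO final, 24 h at 37 C/5% CO2; luminescence via ONE-Glo after 30 min at room temperature.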

The target is the same in assay [18]. The assay can be described thus: qHTS assay to identify small molecule agonists of the constitutive androstane receptor (CAR) signaling pathway (AID 1224839).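 Also: HepG2 cells stably carrying human CAR and a CYP2B6 luciferase reporter; series mostly up to about 92 µM; nearly all actives have a fitted effect of over 15% in size.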 Put shortly: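 In this screen, CAR-driven CYP2B6 promoter activity is measured by luminescence in HepG2-CYP2B6-hCAR cells after 24 h with test compounds and 0.75 uM PK11195 (final concentration).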

Each structure is given as a SMILES string. Where “and” joins values, the source holds several entries; their conditions need not be identical. Equal values may be shown once. Records with an inconclusive call do not appear. A structure can be active in one record and inactive in another. Calls of active or inactive are those of the source. Unless noted, calls follow the shape of the dose curve; as a rule, active = well fitted curve in the direction sought with a large enough effect in the repeat runs; inconclusive = weak or mixed curves; inactive = no such curve, though single readings can be large; an effect the other way counts as inactive or inconclusive.

Chain of Luciferin 4-monooxygenase (Photinus pyralis) (P08659 whole entry, looked up): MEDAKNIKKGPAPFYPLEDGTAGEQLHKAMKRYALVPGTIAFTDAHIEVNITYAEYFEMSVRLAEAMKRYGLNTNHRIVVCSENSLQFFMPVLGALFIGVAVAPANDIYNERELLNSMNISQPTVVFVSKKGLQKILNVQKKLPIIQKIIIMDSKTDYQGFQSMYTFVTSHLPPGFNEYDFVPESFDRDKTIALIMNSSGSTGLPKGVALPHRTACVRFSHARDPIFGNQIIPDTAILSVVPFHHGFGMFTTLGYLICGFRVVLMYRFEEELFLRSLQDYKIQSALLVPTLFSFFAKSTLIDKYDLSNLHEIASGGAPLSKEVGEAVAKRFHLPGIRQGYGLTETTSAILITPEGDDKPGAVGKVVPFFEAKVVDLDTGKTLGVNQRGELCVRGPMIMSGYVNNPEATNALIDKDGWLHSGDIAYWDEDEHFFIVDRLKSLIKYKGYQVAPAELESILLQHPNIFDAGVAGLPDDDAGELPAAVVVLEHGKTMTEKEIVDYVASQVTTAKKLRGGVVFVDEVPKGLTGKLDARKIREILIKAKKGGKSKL
Chain of Thyrotropin receptor (Homo sapiens) (P16473 whole entry, looked up): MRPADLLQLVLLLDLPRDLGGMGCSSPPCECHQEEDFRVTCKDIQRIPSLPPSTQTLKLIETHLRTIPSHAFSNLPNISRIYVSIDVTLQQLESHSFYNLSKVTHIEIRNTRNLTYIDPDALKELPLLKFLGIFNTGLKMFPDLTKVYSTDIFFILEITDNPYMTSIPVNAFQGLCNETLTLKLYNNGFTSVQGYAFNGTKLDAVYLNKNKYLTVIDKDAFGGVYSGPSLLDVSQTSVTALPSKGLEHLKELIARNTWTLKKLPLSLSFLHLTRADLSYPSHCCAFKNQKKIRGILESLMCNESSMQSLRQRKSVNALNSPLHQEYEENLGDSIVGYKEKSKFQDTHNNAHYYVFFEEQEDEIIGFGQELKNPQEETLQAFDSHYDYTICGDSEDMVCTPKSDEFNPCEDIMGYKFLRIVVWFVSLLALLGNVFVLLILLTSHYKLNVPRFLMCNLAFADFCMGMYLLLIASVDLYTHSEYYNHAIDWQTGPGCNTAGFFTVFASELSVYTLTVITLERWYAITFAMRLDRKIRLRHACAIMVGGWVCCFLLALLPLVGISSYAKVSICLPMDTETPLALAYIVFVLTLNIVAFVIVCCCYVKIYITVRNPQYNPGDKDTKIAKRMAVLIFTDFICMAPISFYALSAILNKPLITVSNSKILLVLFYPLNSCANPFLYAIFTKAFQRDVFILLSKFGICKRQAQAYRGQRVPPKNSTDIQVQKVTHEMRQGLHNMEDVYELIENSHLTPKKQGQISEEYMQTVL
Chain of Nuclear receptor subfamily 1 group I member 3 (Homo sapiens) (Q14994 whole entry, looked up): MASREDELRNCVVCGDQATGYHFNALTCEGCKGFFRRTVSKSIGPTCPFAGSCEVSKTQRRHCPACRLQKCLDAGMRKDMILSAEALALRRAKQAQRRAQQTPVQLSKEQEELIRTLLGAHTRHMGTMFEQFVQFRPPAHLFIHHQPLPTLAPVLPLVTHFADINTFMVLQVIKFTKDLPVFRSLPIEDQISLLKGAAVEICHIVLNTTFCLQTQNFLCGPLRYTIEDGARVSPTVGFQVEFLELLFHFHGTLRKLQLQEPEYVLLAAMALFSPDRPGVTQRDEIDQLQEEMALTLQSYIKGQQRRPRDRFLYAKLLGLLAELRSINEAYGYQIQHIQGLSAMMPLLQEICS

Turning to `COCC(=O)O`, the Potency result in assay [1], in [2], in [3], in assay [4], in [5] and in assay [6] was “inactive” in each case. For the same compound, the Potency entry in assay [7], in [8], in [10], in [11], in [12] and in assay [13] was “inactive” throughout. Also, the call in [9] was inactive.
As to `CC(C)n1c(/C=C/[C@@H](O)C[C@@H](O)CC(=O)O)c(-c2ccc(F)cc2)c2ccccc21`, the Potency result in assay [1], in [3], in assay [4], in assay [5], in assay [7] and in assay [8] was “inactive” in each case. The Potency result in assay [10], in assay [11], in assay [12] and in [13] was “inactive” throughout. Also, the outcome in assay [9] was inactive.
Take `Nc1cc(-c2ccncc2)c[nH]c1=O`: the Potency entry in [1], in [2], in [3], in assay [4], in assay [5] and in [14] was “inactive” throughout. Also, the Potency result in [15], in assay [6], in assay [7], in [8], in [10] and in [16] was “inactive” throughout. For the same compound, the Potency entry in assay [11], in assay [12] and in [13] was “inactive” throughout.
In the case of `COCC(C)O` (configuration not stated), the Potency entry in assay [1], in [2], in assay [3], in assay [4], in [5] and in [14] was “inactive” in each case. For the same compound, the Potency result in assay [15], in assay [6], in [7], in [8], in assay [10] and in assay [16] was “inactive” throughout. Further, the Potency entry in assay [11], in [12] and in assay [13] was “inactive” in each case. For the same compound, the compound was classed as inactive in assay [9].
Consider `CC(C)NCC(O)COc1cccc2ccccc12` (configuration not stated), for which the Potency entry in assay [1], in assay [4], in [17], in [18], in assay [5] and in [7] was “inactive” each time. In addition, the Potency result in assay [8], in assay [10] and in assay [11] was “inactive” each time.
`Nc1c(S(=O)(=O)O)cc(Br)c2c1C(=O)c1ccccc1C2=O`: the Potency entry in assay [1] was “inactive and 24.3 µM (active)”; in assay [2], 35.6 µM (active). In addition, the Potency result in assay [5], in [6], in assay [7], in assay [10], in [11] and in [12] was “inactive” in each case. Also, in assay [13], the Potency entry is “inactive”. Besides, the call in assay [9] was inactive.
Consider `O=[N+]([O-])C(CO)(CO)CO`, for which the Potency entry in assay [1], in assay [2], in [3], in [4], in [5] and in assay [14] was “inactive” throughout. Besides, the Potency entry in assay [15], in assay [6], in [7], in [8], in [10] and in assay [16] was “inactive” in each case. The Potency result in [11], in [12] and in assay [13] was “inactive” each time. The result in assay [9] was inactive.
For the compound `C=C(C)C(=O)OCCCCCC`, the Potency entry in assay [1], in assay [2], in assay [3], in assay [4], in assay [5] and in assay [6] was “inactive” throughout. Further, the Potency result in assay [7], in assay [8], in assay [10], in assay [11], in assay [12] and in [13] was “inactive” throughout. In [9], the result was inactive.
In the case of `CC1=CC[C@H]2C[C@@H]1C2(C)C`, the Potency entry in assay [1], in assay [2], in assay [3], in assay [4], in assay [5] and in assay [6] was “inactive” each time. In addition, the Potency result in assay [7], in [8], in [10], in assay [11] and in assay [12] was “inactive” in each case. Also, the call in assay [9] was inactive.
For the compound `NC(=O)NNc1ccccc1`, the Potency entry in [1], in [3], in [4], in [17], in [18] and in [5] was “inactive” each time. Also, the Potency entry in assay [6], in [7], in [8], in assay [10], in [11] and in assay [12] was “inactive” in each case. Also, the call in [9] was inactive.
`OCCOCCOCCOCCO`: the Potency entry in [1], in assay [2], in [3], in assay [4], in assay [5] and in assay [6] was “inactive” each time. For the same compound, the Potency entry in assay [7], in assay [8], in assay [10], in assay [11], in assay [12] and in [13] was “inactive” each time. Further, the outcome in assay [9] was inactive.
`C=C1CC[C@H](O)CC1=C/C=C1\CCC[C@]2(C)[C@@H]([C@H](C)/C=C/[C@H](C)C(C)C)CC[C@@H]12`: the Potency result in assay [2], in assay [3], in [4], in assay [17], in [5] and in assay [11] was “inactive” throughout. For the same compound, the Potency in [6] was 21.5 µM (active) and 34.4 µM (active); in [7] it was 43.3 µM (active) and 34.7 µM (active); in [12], 48.5 µM (active) and 43.6 µM (active).
For `Oc1ccc2ccccc2c1`, the Potency entry in [1], in [3], in [4], in assay [5], in assay [6] and in assay [8] was “inactive” each time. Moreover, the Potency entry in assay [10], in assay [11], in assay [12] and in assay [13] was “inactive” throughout. The Potency in assay [7] is 35.5 µM (active). For the same compound, the outcome in assay [9] was inactive.
